From PubChem BioAssay
Shown are actives, neighbours in structure and some others; about 7.9% of the full set was active somewhere.
KB-V1 cytotox – KB-V1 MDR subline cytotoxicity; Potency, µM (titrated, usually from 46.1 µM), most hits filed as cytotoxic; 400,000 compounds, 3.4% hits; KB-V1 MDR cells viability, CellTiter-Glo, 72 h; note: % is set by controls: 0 for no effect and ±100 for the full control effect; nearly all actives have a fitted effect of over 60% in size
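Luminescent ATP read-out (CellTiter-Glo, 10 min) measures survival of drug-selected KB-V1 MDR cells after 72 h, 37 degrees C compound exposure. Medium: phenol-red-free DMEM, 10% FBS. Values from fitted concentration-response curves.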
MCF10A rerep – inducers of DNA re-replication in MCF 10A breast cells; Potency, µM (doses to about 46.1 µM), inactives show top-dose activity, positive = re-replication, usual class: activators; MCF 10A DNA re-replication, Hoechst nuclear intensity, 48 h; 350,000 compounds, 2.9% hits; note: % of control where 0% means no effect; nearly all actives have a fitted effect of over 50% in size
HT1080 IDH1KD tx – kills HT-1080 cells with IDH1 knockdown. Potency, µM (doses to about 46.1 µM), without a hit: at the top dose activity, negative = toxicity, most hits filed as cytotoxic. HT-1080 IDH1 knockdown viability, ATP luminescence, 48 h. 360,000 compounds, 2% hits. AID 686971;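 note: 0% = DMSO wells and -100% = cell-free medium wells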
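Using the IDH1-knockdown HT-1080 line run in the same batch and compound series as the NT line, viability after 48 h at 37 °C was determined by CellTiter-Glo luminescence and expressed as % activity.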
KB-3-1 cytotox – kills parental KB-3-1 adenocarcinoma cells; KB-3-1 viability, CellTiter-Glo ATP luminescence, 72 h; Potency, µM (doses to about 46.1 µM), most hits filed as cytotoxic; 400,000 compounds, 1.4% hits; AID 1347075; note: % is set by controls: 0 for no effect and ±100 for the full control effect; nearly all actives have a fitted effect of over 60% in size
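Here the drug-naive KB-3-1 line serves as comparator for MDR sub-line selectivity; cells received compound titrations, 72 h at 37 °C, then CellTiter-Glo readout.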
SW480 rerep – DNA re-replication induction in SW480 cells; SW480 DNA re-replication, Hoechst DNA content imaging, 48 h; Potency, µM (highest dose often 46.1 µM), for inactives: top-dose re-replication activation, most hits filed as activators; 340,000 compounds, 1.8% hits; note: % of control where 0% means no effect; nearly all actives have a fitted effect of over 55% in size
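Image-based read-out: total Hoechst fluorescence of nuclei (405 nm excitation, 500-530 nm emission), with hits raising the fraction of high-intensity nuclei. SW480 colon cells incubated 48 hr with compounds at 37 C.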
HT1080-NT tox – kills 2HG-producing HT-1080-NT fibrosarcoma cells; HT-1080-NT fibrosarcoma viability, CellTiter-Glo ATP luminescence, 48 h; Potency, µM (top dose mostly 46.1 µM), inactives show at the highest dose activity, negative = less viability, most hits filed as cytotoxic; 360,000 compounds, 1.6% hits;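 note: NT is the 2HG producing partner of a matched IDH1 knockdown line; 0% = DMSO-treated cells and -100% = media-only wells without cells; nearly all actives have a fitted effect of over 55% in size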
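Compounds were tested in concentration-response format on HT-1080-NT cells for 48 hours at 37 degrees C. Cell viability came from CellTiter-Glo luminescence; curves were classified by r2, response magnitude and activity.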
* = called active by the depositor; i = inactive; u = inconclusive; x = no result shown; [ ] = another dose, or the depositor's remark. Calls come from the whole dose curve; as a rule, active = well fitted curve in the direction sought with a large enough effect; inconclusive = small, poorly fitted or top-dose-only effect, or another doubt; inactive = no such curve, though single readings can be large; an effect the other way counts as inactive or inconclusive. Potency is the fitted concentration of half-maximal effect.

SMILES | KB-V1 cytotox | MCF10A rerep | HT1080 IDH1KD tx | KB-3-1 cytotox | SW480 rerep | HT1080-NT tox
CCOC(=O)c1cc(-c2ccc(C)cc2)n(CCC(=O)Nc2ccc(C(C)C)cc2)c1C | u | x | x | 18µM* | x | x
CO[C@H]1C[C@@H]2CC[C@@H](C)[C@@](O)(O2)C(=O)C(=O)N2CCCC[C@H]2C(=O)O[C@H]([C@H](C)C[C@@H]2CC[C@@H](OC(=O)C(C)(CO)CO)[C@H](OC)C2)CC(=O)[C@H](C)/C=C(\C)[C@@H](O)[C@@H](OC)C(=O)[C@H](C)C[C@H](C)/C=C/C=C/C=C/1C | x | 4% | x | x | -1% | x
Cc1csc(NC(=O)Cc2nn(C)c(=O)c3ccccc23)n1 | 16µM* | -9% | -11% | u | 1% | -8%
CCOC(=O)c1cc(C)sc1NC(=O)CSC1=NCCS1 | i | 21µM* | -3% | i | u | -12%
O=C(N/N=C/c1ccc(Sc2nc3ccccc3[nH]2)o1)c1ccncc1 | i | 10% | -2% | i | -6% | 4%
Cc1cc(C)c(NC(=O)CN2C(=O)C3(SCC(=O)N3c3ccc(F)cc3)c3ccccc32)c(C)c1 (centres undefined) | 15µM* | x | x | i | x | x
COc1ccc(/C=N/NC(=O)c2nc(-c3ccccc3)n(-c3ccccc3)n2)c(O)c1 | i | 7.3µM* | u | u | u | u
COc1ccc(N2CCN(C(=O)CN(Cc3ccccc3)S(C)(=O)=O)CC2)cc1 | i | -7% | 4% | i | -4% | 3%
CNCC(C)COc1ccccc1OCc1ccccc1 (centres undefined) | 21µM* | 0% | -20% | i | 10% | -12%
COCCNc1nc2c(c(=O)n(C)c(=O)n2C)n1Cc1cccc(C)c1 | i | 7% | -19% | u | 1% | -9%
COc1ccc(/C=C2\SC(=O)N(CC(=O)Nc3cccnc3)C2=O)cc1OC | i | 12% | -9% | i | u | -11%
O=C(c1ccco1)N1CCN(c2ncnc3scc(-c4ccc(F)cc4)c23)CC1 | i | u | u | i | 4% | u
O=C1NC(=Nc2ccccc2)S/C1=C\c1cccn1-c1ccccc1 | 4.6µM* | 6.5µM* | u | 5.2µM* | 6.5µM* | u
CCCC(=O)N1CCN(c2ccc(NC(=O)c3cc4ccccc4o3)cc2Cl)CC1 | u | 6.5µM* | 21µM* | u | 2% | 18µM*
COc1cc(/C=C2\SC(=S)N(CCC(=O)Nc3ccc(O)cc3)C2=O)cc(OC)c1OC | i | 16µM* | u | i | u | u
CC1CC(C)CN(C(=S)Nc2ccc(OC(F)F)cc2)C1 (centres undefined) | 21µM* | 18% | 7% | i | -6% | 12%
CCOc1cc(C)c(S(=O)(=O)NC2CCCCC2)cc1C | u | -2% | -6%[9.24 µM] | u | -1% | -15%
Cc1cc(NC(=O)C2CCN(S(=O)(=O)c3ccc(Br)s3)CC2)ccc1Br | i | x | x | i | x | x
COC(=O)Cc1ccc(NC(=S)Nc2cccc(C)n2)cc1 | 21µM* | -7% | -17% | u | -8% | -13%
CN=C1S/C(=C\c2cc(C)n(-c3ccccc3F)c2C)C(=O)N1C | i | 21µM* | 0% | i | 4% | 3%
COc1ccccc1N(C)S(=O)(=O)c1ccc(C(=O)N(C)Cc2cccc(OC)c2OC)cc1 | i | x | -1% | i | x | -2%
CCOc1ccccc1NC(=O)CCSc1nc2n[nH]c(C)c2c(=N)n1-c1ccccc1Cl | u | 13µM* | u | i | u | u
CCN(CC)c1nc(C=Cc2ccc(N(C)C)cc2)c2nccnc2n1 | i | x | 14% | i | x | 4%
Cc1cc(C)nc(N2CCCC(C(=O)NC(C)CCc3ccco3)C2)n1 (centres undefined) | 10µM* | 5% | 12% | i | 0% | -4%
NNC(=O)CN1C(c2ccccc2)=Nc2ccc(Br)cc2C1c1ccccc1 (centres undefined) | i | 8% | u | i | 12% | u
CCOC(=O)CSc1nc2ccsc2c(=O)n1C1CCN(C(=O)OCC)CC1 | 16µM* | -5% | -13% | i | -10% | -11%[9.24 µM]
COc1ccc(OC)c(CN2C(=O)c3ccccc3C2c2nnnn2-c2ccc3c(c2)OCCO3)c1 (centres undefined) | i | x | u | 4.6µM* | x | u
